Assay outcomes deposited in PubChem BioAssay by National Center for Advancing Translational Sciences (NCATS).
BAZ2B block = blocks human BAZ2B | Q9UIF8 | AlphaScreen BAZ2B-H3K14Ac peptide displacement | Potency, µM (highest dose often 114 µM), inactives show at the highest dose activity change, negative = inhibition, hits mostly inhibitors | hit rate 4.4% among 360,000; note: % is set by controls: 0 for no effect and ±100 for the full control effect; nearly all actives have a fitted effect of over 60% in size
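AlphaScreen displacement of biotin-H3(5-23)K14Ac peptide (50 nM final) from BAZ2B (50 nM final) in PBS pH 7.4, 0.01% Tween-20; complex preformed 30 min RT, then compounds (top 110 uM) 30 min RT, beads 20 min dark.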
Sfp PPTase inh = Sfp phosphopantetheinyl transferase inhibition. Biochemical Sfp PPTase activity, qHTS. Potency, µM, for the others: largest response in the series, negative = inhibition, hits mostly inhibitors. hit rate 3.5% among 310,000;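 note: the enzyme is Sfp with the accession as filed and its product quenches rhodamine fluorescence; 0% = enzyme reaction without inhibitor and -100% = no enzyme wells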
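Compounds were incubated with enzyme (final 15 nM) for 15 min at room temperature before substrate addition started the reaction. Fluorescence at 525 nm excitation, 598 nm emission was recorded immediately and after 30 minutes.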
HP1b binding inh = blocks HP1-beta chromodomain binding to methylated histone tails; P83916; AlphaScreen HP1-beta / biotin-H3K9me3 peptide binding; Potency, µM (highest dose often 114 µM), inactives show at the top dose activity change, negative = inhibition, usual class: inhibitors; hit rate 0.56% among 390,000; AID 540317; note: nearly all actives have a fitted effect of over 70% in size
Target sequence (P83916 whole entry, looked up): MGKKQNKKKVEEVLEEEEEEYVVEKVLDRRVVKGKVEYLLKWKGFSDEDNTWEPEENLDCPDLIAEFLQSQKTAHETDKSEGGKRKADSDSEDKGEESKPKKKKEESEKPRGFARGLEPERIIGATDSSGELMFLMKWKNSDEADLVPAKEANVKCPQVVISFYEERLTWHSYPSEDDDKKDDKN
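Compound inhibition of the preformed complex between 50 nM HP1-beta and 50 nM biotinylated H3K9me3 peptide was read by AlphaScreen. Buffer was PBS pH 7.4 with 0.01% Tween-20. Incubations ran 30 min at room temperature, with 10 ug/mL donor/acceptor beads.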
JMJD2A Tudor = JMJD2A Tudor domain (human) inhibition | AID 504339 | AlphaScreen JMJD2A-Tudor / H3K4me3 peptide binding | hit rate 4.4% among 390,000 | Potency, µM (series often up to 114 µM), inactives show at the top dose activity change, negative = inhibition, usual class: inhibitors | O75164; note: % is set by controls: 0 for no effect and ±100 for the full control effect; nearly all actives have a fitted effect of over 50% in size
G9a inh = G9a (human) methyltransferase inhibition; Q96KQ7; G9a H3K9 monomethylation, AlphaScreen, 2 h; Potency, µM (highest dose often 102 µM), for the others: top-dose activity, negative = inhibition, usual class: inhibitors; hit rate 8.8% among 350,000; AID 504332; note: % is set by controls: 0 for no effect and ±100 for the full control effect; nearly all actives have a fitted effect of over 75% in size
Target sequence (Q96KQ7 913-1193 limits assumed): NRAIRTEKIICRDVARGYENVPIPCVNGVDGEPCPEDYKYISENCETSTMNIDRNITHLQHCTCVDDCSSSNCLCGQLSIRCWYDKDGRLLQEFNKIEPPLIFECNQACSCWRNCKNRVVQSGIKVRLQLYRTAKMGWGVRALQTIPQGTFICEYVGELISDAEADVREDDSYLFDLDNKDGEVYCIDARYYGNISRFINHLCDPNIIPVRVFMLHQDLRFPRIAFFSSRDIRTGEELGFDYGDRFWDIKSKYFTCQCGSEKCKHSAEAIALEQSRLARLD
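AlphaScreen read-out: biotin-H3K9 peptide (500 nM) methylation by 20 nM enzyme with 20 uM SAM, 2 h at room temperature after 15 min compound preincubation; anti-monomethyl H3K9 antibody plus donor/acceptor beads, 10 min dark.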
Starred values were filed as active, the others as inactive; ? = inconclusive; / = no result given; [ ] = dose if it differs, or a comment. The list is not random: actives were taken first. Their share in the collection is about 12%. Calls come from the whole dose curve; as a rule, active = well fitted curve in the direction sought with a large enough effect; inconclusive = small, poorly fitted or top-dose-only effect, or another doubt; inactive = no such curve, though single readings can be large; an effect the other way counts as inactive or inconclusive. Potency is the fitted concentration of half-maximal effect.

SMILES | BAZ2B block | Sfp PPTase inh | HP1b binding inh | JMJD2A Tudor | G9a inh
CCCc1cc(=O)oc2cc(C)cc(OCC(=O)N3CCC(C(=O)O)CC3)c12 | -33% | 2% | 58% | -5% | 23%[12.7 µM]
O=C(O)/C=C/C(=O)c1c(-c2ccccc2)[nH]c2ccccc12 | -14% | -18% | 36% | -28% | /
c1csc(Cc2nn3c(-c4ccncc4)nnc3s2)c1 | ? | ? | 45% | ? | 13µM*
COCc1n[nH]c(=S)n1-c1cccc2ccccc12 | 0% | -18% | 17% | 20µM* | 16µM*
O=c1[nH][nH]cc1C=Nc1ccc(Cl)cc1Cl | ? | 11% | 26% | -3% | -6%
CCOC(=O)N1CCN([N+]([O-])=NOc2cc(O/N=[N+](\[O-])N(C)C)c([N+](=O)[O-])cc2[N+](=O)[O-])CC1 | / | ? | 12% | -19% | /
CC(C)c1ccc2oc(-c3ccc(Cl)c(NC(=O)Cc4ccccc4)c3)nc2c1 | -3% | / | 42% | -10% | -56%[59 µM]
CCCN(C(=O)C1CSC2(C)CCC(=O)N12)c1c(N)n(Cc2ccccc2)c(=O)[nH]c1=O (centres undefined) | -21% | / | 26% | -7% | ?
Cc1ccc(/C=C/C(=O)c2ccccc(=O)c2O)cc1C | 71µM* | ? | ? | 79µM* | 28µM*
O=C1OC2(CCCC2)OC(=O)C1=Cc1c[nH]c2ccccc12 | -2% | 9% | 41% | 89µM* | /
COc1cccc(-c2cn3nc(C)c(C)nc3n2)c1 | 12% | ? | 49% | -17% | 20µM*
Cc1cccc(NCc2n[nH]c(=S)n2-c2ccccc2)c1 | ? | ? | -24% | -98% | ?
O=C(CCCN1C(=O)/C(=C\c2ccco2)SC1=S)Nc1ccc(O)cc1C(=O)O | 14µM* | 50µM* | 25µM* | 22µM* | 10µM*
Cc1cccc(Nc2nnc(SC/C(O)=C(\C#N)c3nc4ccccc4[nH]3)s2)c1C | -4% | 4% | -4% | -36% | ?
Nc1ccc2nc(SCC(=O)N3CCN(c4ccccc4)CC3)sc2c1 | ? | 6% | 4% | -31% | 50µM*
Nc1[nH]nc2nc3ccccc3nc12 | / | 9% | / | / | /
COc1cc(C2CC(c3cccnc3)=NN2c2ccc(F)cc2)cc(OC)c1OC (centres undefined) | 69% | -19% | 141% | 30% | 59%
Cc1cc2oc(C(=O)N(Cc3ccc(N(C)C)cc3)CC3CCCO3)c(C)c2cc1Cl (centres undefined) | 14µM* | / | -21% | 22µM* | 14µM*
Cn1nnnc1SCC1=C(C(=O)O)N2C(=O)C(NC(=O)C3CC3c3ccccc3)C2SC1 (centres undefined) | 71µM* | ? | 16% | ? | ?
CCc1nnc(SCc2cc(C)ccc2C)c2cc3sc(C)cc3n12 | 2% | / | 44% | 3% | 10µM*
COc1ccc(NC(=O)c2oc3c(c2C)-c2nn(Cc4c(F)cccc4Cl)cc2CC3)c(OC)c1 | 2% | / | 16% | -14% | -9%[59 µM]
NC(=S)NN=C1C2CC3CC(C2)CC1C3 | -11% | 32µM* | -24% | -17% | 14µM*
O=C(O)CCCn1nc(-c2ccccc2)c2ccccc21 | -2% | 17% | 23% | -10% | -3%[59 µM]
Cc1ccc(C(=O)Nc2nc3ccccc3c(=O)s2)cc1 | ? | 56µM* | 17% | 89µM* | 8.9µM*
O=[N+]([O-])c1cccc2c(Cl)ccnc12 | -39% | 79µM* | 26% | 0% | /
CCOC(=O)CN(C(=O)c1snc(C(N)=O)c1N)C(C(=O)NC1CCCCC1)c1ccc(F)cc1 (centres undefined) | 79µM* | 4% | 42% | ? | 0%[59 µM]
O=C(NCCc1ccccc1)/C(=N\O)c1ccccc1 | -5% | 3% | 40% | -6% | -36%
Cc1ccc(S(=O)(=O)Nc2ccsc2C#N)cc1 | ? | 9% | 35% | -5% | 40µM*
COc1cccc(CNS(=O)(=O)c2cc(-c3cc(C)no3)ccc2C(C)C)c1 | -12% | 4% | 37% | 1% | 71µM*
